Screening results from PubChem BioAssay.
Sampled rows, rich in hits. Any-hit rate of the full collection: about 7.8%.
Bst PK mod: modulators of Bacillus stearothermophilus pyruvate kinase; hit rate 1.2% among 51,000; AID 361; Potency, µM; purified pyruvate kinase, luminescence ATP production; ribose 5-phosphate activator present at AC10; in the data active = potency below about 11 µM; inconclusive = mostly about 12 µM to 25 µM;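 the screen sought inhibitors and activators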;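 note: scaled between full activation by ribose 5 phosphate and full inhibition by luteolin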
TSHR agonist: agonists of human thyroid stimulating hormone receptor; P16473; HEK293-CNG-TSHR cells (CNG channel as cAMP sensor), membrane potential dye, cAMP; Potency, µM (series often up to 57.1 µM), without a hit: at the highest dose activation, most hits filed as activators; hit rate 0.48% among 73,000; active = well fitted activation curve with a large enough effect in the main read-out, with a control signal flat, not every such curve was filed as active; inconclusive = small, poorly fitted or top-dose-only effect, or a change in a side signal; inactive = no such curve, though single readings can be large or run the other way; % of control where 0% means no effect;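 note: the control signal comes from parental cells without the receptor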
Target sequence (P16473 whole entry, looked up): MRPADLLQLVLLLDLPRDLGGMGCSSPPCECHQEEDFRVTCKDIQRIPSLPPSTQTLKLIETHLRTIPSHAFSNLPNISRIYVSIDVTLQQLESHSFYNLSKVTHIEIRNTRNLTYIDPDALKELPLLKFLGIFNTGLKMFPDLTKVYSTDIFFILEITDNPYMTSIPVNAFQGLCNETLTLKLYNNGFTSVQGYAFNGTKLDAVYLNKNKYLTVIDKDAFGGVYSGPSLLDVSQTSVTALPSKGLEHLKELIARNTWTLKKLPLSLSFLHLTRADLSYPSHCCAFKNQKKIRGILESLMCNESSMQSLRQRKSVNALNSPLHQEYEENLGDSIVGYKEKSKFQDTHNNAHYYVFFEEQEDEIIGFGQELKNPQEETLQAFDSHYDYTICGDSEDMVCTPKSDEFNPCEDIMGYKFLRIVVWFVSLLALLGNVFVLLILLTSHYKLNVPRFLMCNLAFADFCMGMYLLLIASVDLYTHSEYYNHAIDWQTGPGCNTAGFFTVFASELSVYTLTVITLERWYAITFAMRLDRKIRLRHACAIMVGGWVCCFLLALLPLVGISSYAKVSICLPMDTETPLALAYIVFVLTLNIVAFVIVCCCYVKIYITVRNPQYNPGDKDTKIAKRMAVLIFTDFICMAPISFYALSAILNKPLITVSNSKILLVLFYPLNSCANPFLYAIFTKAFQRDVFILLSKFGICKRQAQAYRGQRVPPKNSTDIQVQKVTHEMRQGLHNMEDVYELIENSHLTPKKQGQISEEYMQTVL
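HEK 293 cells stably expressing TSHR and a modified CNG channel, with CNG-only parental cells as counterscreen, were preloaded 60 min at room temperature with membrane potential dye containing 100 uM RO 20-1724. Compound exposure was 30 min, and depolarization was read as fluorescence at 590 nm.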
HEK293 cAMP cs: raises cAMP in parental HEK293 cells, TSHR agonist counter-screen | hit rate 2.5% among 73,000 | parental HEK293 CNG cAMP sensor, membrane potential fluorescence | Potency, µM (top dose mostly 57.1 µM), inactives show at the highest dose activation, usual class: activators; note: % of control where 0% means no effect; nearly all actives have a fitted effect of over 55% in size
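Counterscreen for endogenous-receptor signalling: CNG-channel HEK 293 cells report cAMP rise by membrane depolarization. After 60 min dye equilibration with 100 uM RO 20-1724, compounds incubated 30 min before bottom-read fluorescence at 590 nm.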
Tau fil binding: tau filament binding. P10636. recombinant tau filaments, thioflavin S fluorescence, 15 h; filaments grown with octadecylsulfate alongside compound. Potency, µM (titrated, usually from 57.1 µM), for the others: at the highest dose activity change, negative = inhibition. AID 596. hit rate 2% among 71,000;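 note: % is set by controls: 0 for no effect and ±100 for the full control effect; actives lower thioflavin S fluorescence by blocking filaments or displacing dye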
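His-tagged recombinant human tau (exons 2, 3 and 10 included), 1 uM, was induced to fibrillize by 30 uM sodium octadecylsulfate with compound present. After 15 h at 37 C, thioflavine S fluorescence (ex 450, em 510 nm) was read.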
Luciferase inh: firefly luciferase inhibition; hit rate 2.2% among 72,000; AID 411; P08659; Potency, µM (titrated, usually from 57.1 µM), inactives show top-dose activity change, negative = inhibition, most hits filed as inhibitors; purified firefly luciferase, luminescence, 8 min; note: % is set by controls: 0 for no effect and ±100 for the full control effect; nearly all actives have a fitted effect of over 40% in size
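Firefly luciferase (PKLight detection mix) with 10 uM ATP in pH 7.2 imidazole buffer (KCl, MgCl2, Tween 20, BSA). Compounds tested across a concentration series (qHTS). Luminescence read after 8 min at ambient temperature.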
15-hLO inh: 15-hLO (ALOX15) enzyme inhibition | P16050 | purified 15hLO-1, xylenol orange hydroperoxide absorbance | Potency, µM (top dose mostly 57.1 µM), inactives show top-dose activity change, negative = inhibition, usual class: inhibitors | hit rate 1.4% among 74,000; note: % is set by controls: 0 for no effect and ±100 for the full control effect; nearly all actives have a fitted effect of over 55% in size
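Hydroperoxide formed from arachidonic acid (50 uM) by purified human 15hLO-1 (40 nM) oxidizes ferrous iron, and the ferric-xylenol orange complex is read at 573 versus 405 nm. Compounds were preincubated 15 min; reaction ran 6 min at room temperature.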
Numbers without * were called inactive; i = inactive; ? = inconclusive; nt = no result given; [ ] = remark or other dose. Unless noted, calls come from the whole dose curve; as a rule, active = well fitted curve in the direction sought with a large enough effect; inconclusive = small, poorly fitted or top-dose-only effect, or another doubt; inactive = no such curve, though single readings can be large; an effect the other way counts as inactive or inconclusive. Potency is the fitted concentration of half-maximal effect.

SMILES | Bst PK mod | TSHR agonist | HEK293 cAMP cs | Tau fil binding | Luciferase inh | 15-hLO inh
Cc1cccc(C)c1-n1nnnc1SCSc1nnnn1-c1c(C)cccc1C | 3.45* | ? | 15.8µM* | 5.7% | -0.8% | -5.3%
Cc1nn(-c2ccccc2)c2sc(C(=O)N(CC(=O)NC(C)(C)C)Cc3ccco3)cc12 | nt | ? | 15.8µM* | 27.2% | 3.0% | -5.2%
CC(C)(C)N=C1NC(=NC(C)(C)C)c2ccccc21 | >57 | 7.0% | 2.4% | 2.51µM* | 1.3% | 0.3%
Cc1cc(NC(=O)c2cnn3c(C(F)F)cc(-c4ccccc4)nc23)no1 | >57 | -0.5% | 24.4% | ? | 2.6% | -2.2%
N=C1N=C(N)c2cc3ccccc3cc21 | nt | -1.6% | -1.0% | 2.51µM* | nt | 1.4%
CCCc1ccc(-c2ccc(C(=O)O)cc2)nc1 | nt | -16.4% | 26.9% | -6.6% | 15.8µM* | -0.4%
Cc1ccc(-c2cc(-c3ccccc3Cl)[nH]n2)c(O)c1 | nt | 6.5% | -9.5% | 0.2% | 10µM* | nt
CC(=O)C1=C(C)NC(SCC(=O)c2ccc(C)cc2)=C(C#N)C1c1ccco1 (stereo not drawn) | nt | -5.6% | 10.0% | 217.4% | -14.5% | 12.6µM*
Fc1ccccc1COc1cccc(/C=N/n2cnnc2)c1 | nt | ? | 31.6µM* | 3.9% | -0.4% | 5.3%
COc1ccc(C(=O)Nc2cccc(OC)c2)cc1 | nt | 2.2% | 6.9% | 3.0% | 7.94µM* | 3.7%
COC(=O)C1OC(=O)C2O[C@@]23[C@]2(C)C(OC(C)=O)CC4C(C)(C)C(=O)CC[C@]4(C)C2CC[C@@]13C (stereo partly drawn) | nt | nt | nt | nt | nt | -3.1%
COC(=O)c1ccc2c(c1)N(Cc1nc(-c3cccc(Cl)c3)oc1C)C(=O)C1CCCN21 (stereo not drawn) | >57 | -5.6% | 5.8% | 21.0% | 1.1% | 12.6µM*
CCNc1ncc2nc(-c3ccc(F)cc3)c(=O)n(Cc3ccc(F)cc3)c2n1 | nt | 4.0% | 2.9% | 3.0% | 0.3%[11.4 µM] | -1.9%
COc1ccc(-c2cnn(-c3ccccc3)c2N)cc1OC | nt | -12.1%[11.4 µM] | -13.0%[11.4 µM] | -16.6%[11.4 µM] | -3.5% | 7.6%[11.4 µM]
N#CCCCCN1c2cccc3cccc(c23)S1(=O)=O | 7.94* | 5.6% | 12.2% | -0.7% | -0.7% | -5.3%
CC(=O)Nc1nonc1-n1nnc(C(=O)NCc2ccccc2)c1C | >57 | 5.7% | 2.7% | 17.9% | -4.2% | 0.5%
Cc1cc2nc(-c3ccc(SCC(=O)N4CCOCC4)nc3)[nH]c2cc1C | 2.11* | -4.4% | -0.1% | 19.1% | 2.51µM* | -2.7%
COC(=O)c1ccccc1NC(=O)CN1CCC(NC(=O)c2ccc(C)cc2)CC1 | >57 | ? | ? | -6.9% | 0.5% | -4.8%
CCc1ccccc1OCC(=O)Nc1ccc(S(N)(=O)=O)cc1 | >57 | 7.2% | 6.1% | 15.0% | 1.4% | -5.5%
O=C(N/N=C1/C[C@@H](O)[C@@H](O)[C@@H]2[C@@H]3C(=O)N(c4cccc(Oc5ccccc5)c4)C(=O)[C@H]3CC[C@H]12)OCc1ccccc1 | nt | 1.3%[11.4 µM] | -2.5%[11.4 µM] | nt | 0.2%[11.4 µM] | 17.8%[11.4 µM]
CCOc1ccccc1NC(=O)c1ccccc1-c1nc(-c2ccccc2OC)no1 | nt | ? | 20µM* | 31.4% | 25.1µM* | -8.4%
CCCC[C@H]1C[C@@H]1[C@@H]1N(P(=O)(c2ccccc2)c2ccccc2)[C@](CO)(c2ccccc2)CC12CC2 | nt | ? | ? | -8.2% | nt | nt
Cc1cc(C)nc(SCCc2cccc[n+]2C)n1 | nt | -2.0%[11.4 µM] | -3.8%[11.4 µM] | 3.9%[11.4 µM] | 2.7%[11.4 µM] | -14.5%[11.4 µM]
O=C(Nc1ccc(OC(=O)c2ccco2)cc1)c1ccco1 | i | -1.6% | 6.9% | -4.5% | 12.6µM* | -3.8%
COC(=O)[C@@]1(Cc2ccc(OC)cc2)[C@H]2c3cc(C(=O)N(C)C)n(Cc4ccc(C)c(F)c4F)c3C[C@H]2CN1C(=O)c1ccccc1 | nt | ? | 2.51µM* | 14.5% | nt | nt
SMILES | Bst PK mod | TSHR agonist | HEK293 cAMP cs | Tau fil binding | Luciferase inh | 15-hLO inh
CCN(CC)c1nc(C#N)cc(-c2ccc(OC)cc2)n1 | >57 | ? | ? | 12.6µM* | 0.4% | -17.2%
O=C1CC(/C=C/c2ccco2)=Nc2ccccc2N1 | nt | 10.6% | 8.1% | 259.9% | -21.1% | 5.01µM*
COc1ccccc1CNC(=O)Nc1cccs1 | nt | 4.3% | -9.2% | nt | nt | 12.6µM*
O=C(c1cn(-c2ccccc2)nc1-c1ccccc1)N1CCOCC1 | >57 | 7.6% | -6.3% | 1.1% | -27.6% | -5.2%
N#Cc1ccc(CN2CCC3(CC2)CCN(C(=O)c2csnn2)CC3)cc1 | nt | ? | ? | 7.2% | -2.1%[11.4 µM] | 0.7%
COc1ccccc1OCC(=O)Nc1ccccn1 | ? | -9.4% | 3.9% | 4.5% | 10µM* | -6.6%
